Here are results for eleven compounds from PubChem BioAssay (NCI).

Test systems include DU-145 prostate; K-562 leukemia; MALME-3M melanoma; MDA-MB-231 breast; RXF 393 renal; SF-268 CNS; SF-295 CNS; SF-539 CNS; UACC-257 melanoma; M14 melanoma.
Common to all, as to test: NCI-60 one-dose screen, 48 h (100 = growth as untreated, 0 = no growth, -100 = all killed)
Conditions in all cases: 10 µM unless noted

Several values for one entry are separate records, joined by “and”; a condition that tells them apart may be missing. Identical values can stand only once. Compounds without any hit were thinned out: in the full panel of roughly 83,000, 20% have a hit.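 Cells were grown in 96-well plates and exposed to the test compound at a single concentration for 48 hours; results are reported as percent growth, with values below 10 considered active.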 Values without a mark were called inactive. Activity calls are given as the source filed them.

As for `Cc1c(C(=O)OCCCCOC(=O)c2c(C)n(C)c3scc[n+]23)[n+]2ccsc2n1C`, the growth in the experiment on DU-145 prostate was 107%; in the experiment with K-562 leukemia it was 92%; in the experiment on MALME-3M melanoma, 105%; in the experiment on MDA-MB-231 breast it was 97.9%; in the experiment on RXF 393 renal it was 103%; with SF-268 CNS, 108%. Also, the growth in the experiment with SF-295 CNS is 93.2%; with SF-539 CNS it was 105%; in the experiment with UACC-257 melanoma it was 96.5%; in the experiment on M14 melanoma, 110%.

With `Nc1ccccc1SC(CC(=O)c1ccccc1)c1ccc([N+](=O)[O-])cc1` (stereo not given), the growth in the experiment on DU-145 prostate is 110% and 88%; in the experiment with K-562 leukemia it was 68.8% and 13.2%; in the experiment on MALME-3M melanoma it was 112% and 74.5%; in the experiment on MDA-MB-231 breast it was 84.1% and 85.2%; in the experiment with RXF 393 renal, 102% and 91.2%; with SF-268 CNS it was 98.7% and 82.1%. Further, the growth in the experiment with SF-295 CNS is 90.2% and 85.2%; with SF-539 CNS, 107% and 105%; in the experiment on UACC-257 melanoma it was 107% and 86.7%; in the experiment with M14 melanoma it was 108% and 85.8%.

Turning to `COc1ccc(C(CC(=O)c2ccc3c(c2)OCO3)C(=O)O)cc1OC` (stereo not given), the growth in the experiment on DU-145 prostate was 121% and 106%; with K-562 leukemia, 119% and 90.1%; with MALME-3M melanoma, 114% and 90.3%; in the experiment with MDA-MB-231 breast it was 128% and 113%; with RXF 393 renal it was 115% and 106%; in the experiment on SF-268 CNS, 111% and 97.7%. Further, the growth was 86.9% and 81.9% with SF-295 CNS; 126% and 104% in the experiment with SF-539 CNS; 91.5% and 106% in the experiment on UACC-257 melanoma; 115% and 103% in the experiment on M14 melanoma.

On to `CSc1nnc(-c2cc3c([nH]c4ccccc43)c(-c3cccc(O)c3)n2)n1-c1ccc(C)cc1`, for which the growth is 62.8% in the experiment with DU-145 prostate; 10.2% in the experiment on K-562 leukemia; 42% in the experiment on MALME-3M melanoma; 25.7% in the experiment with MDA-MB-231 breast; 2.76% (active) in the experiment on RXF 393 renal; 48.7% in the experiment with SF-268 CNS. In addition, the growth is 15% in the experiment with SF-295 CNS, 32.3% in the experiment with SF-539 CNS, 42.5% in the experiment on UACC-257 melanoma and 6.07% (active) in the experiment with M14 melanoma.

In the case of `C=C1C(=O)O[C@H]2[C@H]1CC/C(COC(=O)NCc1ccc(Cn3c(=O)sn(CCCI)c3=O)cc1)=C\CC[C@@]1(C)O[C@@H]21`, the growth in the experiment with DU-145 prostate was 13%; with K-562 leukemia, 4.22% (active); in the experiment on MALME-3M melanoma it was -75.5% (active); in the experiment on MDA-MB-231 breast, 10.9%; with RXF 393 renal, -5.91% (active); in the experiment on SF-268 CNS it was 75%. Besides, the growth in the experiment with SF-295 CNS is 99.3%; with SF-539 CNS, 40%; in the experiment with UACC-257 melanoma, 28.8%; in the experiment on M14 melanoma, -42% (active).

For the compound `COc1cc2ncnc(Nc3ccc(F)c(Cl)c3)c2cc1OCC(=O)N1CCCCC1`, the growth in the experiment with DU-145 prostate is 53.8%; in the experiment with K-562 leukemia, 73.6%; in the experiment with MALME-3M melanoma, 99.1%; in the experiment on MDA-MB-231 breast, 105%; in the experiment with RXF 393 renal, 84.8%; in the experiment with SF-268 CNS, 80%. In addition, the growth is 92.1% in the experiment on SF-295 CNS, 104% in the experiment on SF-539 CNS, 101% in the experiment on UACC-257 melanoma and 85.5% in the experiment on M14 melanoma.

Regarding `Nc1n[nH]c2cccc(C#Cc3cccc(C(=O)Nc4ccc(CN5CCOCC5)c(C(F)(F)F)c4)c3)c12`, the growth was 69.5% with DU-145 prostate; 4.19% (active) with K-562 leukemia; -3.92% (active) with MALME-3M melanoma; 28.8% in the experiment with MDA-MB-231 breast; -4.45% (active) in the experiment with RXF 393 renal; 55% in the experiment with SF-268 CNS. For the same compound, the growth in the experiment on SF-295 CNS is 2.26% (active); in the experiment on SF-539 CNS, -54.5% (active); in the experiment with UACC-257 melanoma, 40.1%; in the experiment with M14 melanoma, 5.11% (active).

On to `COc1ccc2c(c1)CCNC21C(=O)Nc2c(Br)cc(Br)cc21` (stereo not given), for which the growth in the experiment with DU-145 prostate was 110%; in the experiment on K-562 leukemia, 98.8%; with MALME-3M melanoma, 88.3%; in the experiment with MDA-MB-231 breast it was 74.7%; with RXF 393 renal, 133%; with SF-268 CNS, 100%. The growth with SF-295 CNS is 103%; with SF-539 CNS, 94%; with UACC-257 melanoma, 100%; in the experiment with M14 melanoma, 97.7%.

Regarding `CCCCC1COc2cccc3c2N1C=C/C3=C\C(=O)N(C)c1cccc(Cl)c1` (stereo not given), the growth in the experiment on DU-145 prostate is 103%; in the experiment on K-562 leukemia, 91%; in the experiment on MALME-3M melanoma, 107%; in the experiment with MDA-MB-231 breast, 103%; with RXF 393 renal it was 108%; with SF-268 CNS, 97.9%. Moreover, the growth is 97.6% in the experiment on SF-295 CNS, 104% in the experiment with SF-539 CNS, 103% in the experiment on UACC-257 melanoma and 102% in the experiment on M14 melanoma.

As for `CCCCC#Cc1c(/C=C(\CCCC)SCC)n(C)c(=O)[nH]c1=O`, the growth in the experiment on DU-145 prostate was 110%; with K-562 leukemia it was 72.2%; in the experiment with MALME-3M melanoma it was 112%; with MDA-MB-231 breast, 102%; in the experiment with RXF 393 renal, -12.1% (active); with SF-268 CNS, 93.7%. In addition, the growth was 114% with SF-295 CNS, 98.4% in the experiment on SF-539 CNS, 98.9% in the experiment on UACC-257 melanoma and 105% in the experiment on M14 melanoma.

Turning to `NS(=O)(=O)c1ccc(C(=O)N=Nc2c(O)[nH]c3c(F)cccc23)cc1`, the growth in the experiment with DU-145 prostate was 113%; in the experiment with K-562 leukemia, 107%; with MALME-3M melanoma it was 95.9%; with MDA-MB-231 breast, 106%; in the experiment on RXF 393 renal it was 97.3%; with SF-268 CNS, 107%. Besides, the growth with SF-295 CNS was 103%; in the experiment with SF-539 CNS, 94.8%; in the experiment on UACC-257 melanoma, 103%; in the experiment on M14 melanoma, 101%.
